Laboratory results taken from PubChem BioAssay (Tox21).
Inconclusive results are not listed. Calls of active or inactive are those of the source. Unless noted, calls follow the shape of the dose curve; as a rule, active = well fitted curve in the direction sought with a large enough effect in the repeat runs; inconclusive = weak or mixed curves; inactive = no such curve, though single readings can be large; an effect the other way counts as inactive or inconclusive.

How the values were obtained:
[1] = molecular target: Retinoic acid receptor RXR-alpha (Homo sapiens) (UniProt P19793); experiment: qHTS assay to identify small molecule agonists of the RXR signaling pathway (AID 1159527; calls by dose curve; also: nearly all actives have a fitted effect of over 35% in size)
How it was run: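 Agonist mode; 9-cis retinoic acid positive control. HEK 293T UAS-bla reporter cells, 2% charcoal-stripped FBS, 16 hr compound exposure at 37 C/5% CO2. LiveBLAzer B/G FRET substrate 2 hr RT; ex 405, em 460/530 nm.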

[2] = qHTS assay to identify small molecule agonists of the RXR signaling pathway - cell viability counter screen (AID 1159529); also: series mostly up to about 77 µM; nearly all actives have a fitted effect of over 50% in size
How it was run: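 Luminescence from CellTiter-Glo (30 min, RT) measured viability in the same wells as the beta-lactamase reporter readout. Cells: GeneBLAzer RXR-alpha HEK 293T, 2% charcoal-stripped FBS. Compound exposure 16 hr, 37 C.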

[3] = qHTS assay to identify small molecule antagonists of the retinoid acid receptor (RAR) signaling pathway - cell viability counter screen (AID 1159551); also: nearly all actives have a fitted effect of over 35% in size
How it was run: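 Seed C3RL4 cells; next day add compound, then retinol to 1 uM final; incubate 6 h at 37 C; add CellTiter-Glo; read luminescence after 30 min at RT.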

[4] = qHTS assay to identify small molecule antagonists of the retinoic acid receptor (RAR) signaling pathway (AID 1159552; also: nearly all actives have a fitted effect of over 50% in size)
How it was run: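 Luminescence from a RARE luciferase reporter in C3RL4 cells served as read-out. Cells received compounds together with 1 uM final retinol and incubated 6 hr at 37 C before detection reagent was added for 30 min at room temperature.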

[5] = qHTS assay to identify small molecule agonists of the retinoic acid receptor (RAR) signaling pathway (AID 1159553)
How it was run: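 Activation of retinol signaling was monitored via a RARE luciferase reporter in C3RL4 cells. After 6 hr compound treatment at 37 C, detection reagent was added for 30 min at room temperature before luminescence reading.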

[6] = qHTS assay to identify small molecule antagonists of the estrogen related receptor (ERR) signaling pathway - cell viability counter screen (AID 1224818);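 also: series mostly up to about 46 µM; viability measured after 17.5 h of compound exposure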
How it was run: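 In the same ERR cell assay, compound-treated wells (17.5 h, 37 C) were multiplexed with a fluorogenic viability reagent, CellTiter-Fluor, read after 30 min to flag cytotoxic substances.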

[7] = qHTS assay to identify small molecule antagonists of the estrogen related receptor signaling pathway with the pleiotropic PPARgamma coactivator (PGC) cell viability counter screen (AID 1224822; also: series mostly up to about 46 µM)
How it was run: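 Compounds in DMSO, with positive and negative controls, were applied to PGC/ERR cells (2,000/well) and left 17.5 h at 37 C before CellTiter-Fluor detection.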

[8] = qHTS assay to identify small molecule antagonists of the estrogen related receptor (ERR) signaling pathway from Tox21 library - cell viability counter screen (AID 1224834); also: nearly all actives have a fitted effect of over 30% in size
How it was run: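 CellTiter-Fluor fluorescence measured; ERR cells; 17.5 h compound incubation at 37 C; 30 min reagent step.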

[9] = molecular target: Luciferin 4-monooxygenase (Photinus pyralis) (UniProt P08659); experiment: qHTS assay to identify small molecule inhibitors of firefly luciferase (AID 1224835); also: series mostly up to about 120 µM; nearly all actives have a fitted effect of over 25% in size
How it was run: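 Biochemical qHTS: compounds run as interplate titrations against purified firefly enzyme, with D-luciferin and ATP each at its KM concentration. Light output recorded by CCD imaging.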

[10] = qHTS assay to identify small molecule agonists of the constitutive androstane receptor (CAR) signaling pathway - cell viability counter screen (AID 1224836); also: series mostly up to about 92 µM; nearly all actives have a fitted effect of over 45% in size
How it was run: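 Viability read-out: CellTiter-Fluor fluorescence after 23 h compound exposure at 37 C/5% CO2 in double-stable HepG2-CYP2B6-hCAR cells, with PK11195 present at 0.75 uM final; compounds tested in 15-point titration.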

[11] = qHTS assay to identify small molecule antagonists of the constitutive androstane receptor (CAR) signaling pathway - cell viability counter screen (AID 1224837); also: series mostly up to about 92 µM; nearly all actives have a fitted effect of over 45% in size
How it was run: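 Using CellTiter-Fluor, viability is scored in HepG2 cells stably carrying hCAR and a 2.2kb CYP2B6 reporter after 23 hr compound exposure across 15 concentrations, with CITCO present at 50 nM.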

[12] = molecular target: Nuclear receptor subfamily 1 group I member 3 (Homo sapiens) (UniProt Q14994); experiment: qHTS assay to identify small molecule antagonists of the constitutive androstane receptor (CAR) signaling pathway (AID 1224838);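 also: HepG2 cells stably expressing hCAR with CYP2B6 luciferase reporter stimulated by CITCO; nearly all actives have a fitted effect of over 40% in size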
How it was run: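 Reporter luminescence was quantified after 24 h exposure of hCAR/CYP2B6-2.2kb double-stable HepG2 cells to compounds at 15 concentrations in the presence of 50 nM CITCO final.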

[13] = molecular target: Nuclear receptor subfamily 1 group I member 3 (Homo sapiens) (UniProt Q14994); experiment: qHTS assay to identify small molecule agonists of the constitutive androstane receptor (CAR) signaling pathway (AID 1224839);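 also: HepG2 cells stably carrying human CAR and a CYP2B6 luciferase reporter; series mostly up to about 92 µM; nearly all actives have a fitted effect of over 15% in size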
How it was run: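 Luminescence read-out (ONE-Glo, 30 min, room temperature) from double-stable HepG2-CYP2B6-hCAR cells exposed 24 h to 15-point compound series in presence of 0.75 uM PK11195 final.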

[14] = qHTS assay to identify small molecule antagonists of the estrogen related receptor signaling pathway with the pleiotropic PPARgamma coactivator (PGC) from Tox21 10K library - cell viability counter screen (AID 1224840; active = well fitted cell-killing curve with a large enough effect in the repeat runs, not every such curve was filed as active; also: nearly all actives have a fitted effect of over 40% in size)
How it was run: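 Here the PGC/ERR cells serve as a cytotoxicity control: they are exposed to compounds for 17.5 hours at 37 C, and live-cell signal is quantified using CellTiter-Fluor fluorescence.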

[15] = qHTS assay to identify small molecule antagonists of the estrogen related receptor (ERR) signaling pathway (AID 1224819;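 also: luminescence from an ERR-driven luciferase reporter measured with One-Glo reagent; series mostly up to about 46 µM; nearly all actives have a fitted effect of over 50% in size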)
How it was run: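 qHTS in ERR cells, 2,000/well, 1536 format. Cpd (DMSO) added after 6 h settle, 18 h 37 C. One-Glo luminescence, 30 min RT.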

[16] = qHTS assay to identify small molecule agonists of the estrogen related receptor (ERR) signaling pathway (AID 1224820)
How it was run: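 Cells: ERR line from NTP, 2,000/well. Pre-incubation 6 h, 37 C/5% CO2. Compound (DMSO) pin transfer, 18 h 37 C. One-Glo, 30 min RT, luminescence.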

[17] = system: estrogen-related receptor alpha (ERRalpha) with PGC-1alpha coactivator, human; experiment: qHTS assay to identify small molecule antagonists of the estrogen related receptor signaling pathway with the pleiotropic PPARgamma coactivator (PGC) (AID 1224821; calls by dose curve;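 also: series mostly up to about 46 µM; lower luminescence signal means antagonism of PGC/ERR signalling; nearly all actives have a fitted effect of over 50% in size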)
How it was run: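 Luminescent read-out (One-Glo, 30 min at room temperature) following 18 h treatment of PGC/ERR cells at 37 C with compounds delivered in DMSO. Cells had settled 6 h at 37 C/5% CO2 before dosing.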

[18] = qHTS assay to identify small molecule agonists of the estrogen related receptor signaling pathway with the pleiotropic PPARgamma coactivator (PGC) (AID 1224823)
How it was run: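 Steps: plate PGC/ERR cells at 2,000 cells/well; incubate 6 h, 37 C/5% CO2; pin-transfer compounds (DMSO); incubate 18 h, 37 C; add One-Glo; 30 min RT; read luminescence.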

[19] = qHTS assay to identify small molecule antagonists of the estrogen related receptor signaling pathway with the pleiotropic PPARgamma coactivator (PGC) from Tox21 10K library (AID 1224841; call rule not given here)
How it was run: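 Each well held 2,000 PGC/ERR cells, pre-incubated six hours (37 C, 5% CO2). Test substances in DMSO were added by pin tool and left for 18 h at 37 C before luciferase detection by One-Glo.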

[20] = qHTS assay to identify small molecule agonists of the estrogen related receptor signaling pathway with the pleiotropic PPARgamma coactivator (PGC) from Tox21 10K library (AID 1224842); also: nearly all actives have a fitted effect of over 15% in size
How it was run: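 PGC/ERR reporter cell line, 2,000 cells per well, incubated 6 h at 37 C before 23 nL compound in DMSO was added. After 18 h at 37 C, One-Glo luminescence read following 30 min at room temperature.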
% is scaled to controls: 0 for no effect and ±100 for the full control effect.

Sequence of Retinoic acid receptor RXR-alpha (Homo sapiens) (P19793 whole entry, looked up): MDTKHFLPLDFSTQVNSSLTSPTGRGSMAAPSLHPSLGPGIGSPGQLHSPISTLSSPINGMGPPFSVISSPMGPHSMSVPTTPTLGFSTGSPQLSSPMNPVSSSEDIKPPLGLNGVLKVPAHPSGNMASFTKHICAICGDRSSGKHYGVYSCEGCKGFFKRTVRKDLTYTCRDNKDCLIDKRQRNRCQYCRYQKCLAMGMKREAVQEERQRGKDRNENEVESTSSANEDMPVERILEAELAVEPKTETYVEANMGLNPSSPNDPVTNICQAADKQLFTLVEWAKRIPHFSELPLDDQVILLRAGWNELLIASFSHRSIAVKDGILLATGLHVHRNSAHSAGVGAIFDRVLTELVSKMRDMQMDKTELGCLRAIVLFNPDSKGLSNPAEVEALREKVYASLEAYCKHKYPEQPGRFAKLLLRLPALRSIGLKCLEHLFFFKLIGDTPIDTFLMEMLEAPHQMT
Sequence of Luciferin 4-monooxygenase (Photinus pyralis) (P08659 whole entry, looked up): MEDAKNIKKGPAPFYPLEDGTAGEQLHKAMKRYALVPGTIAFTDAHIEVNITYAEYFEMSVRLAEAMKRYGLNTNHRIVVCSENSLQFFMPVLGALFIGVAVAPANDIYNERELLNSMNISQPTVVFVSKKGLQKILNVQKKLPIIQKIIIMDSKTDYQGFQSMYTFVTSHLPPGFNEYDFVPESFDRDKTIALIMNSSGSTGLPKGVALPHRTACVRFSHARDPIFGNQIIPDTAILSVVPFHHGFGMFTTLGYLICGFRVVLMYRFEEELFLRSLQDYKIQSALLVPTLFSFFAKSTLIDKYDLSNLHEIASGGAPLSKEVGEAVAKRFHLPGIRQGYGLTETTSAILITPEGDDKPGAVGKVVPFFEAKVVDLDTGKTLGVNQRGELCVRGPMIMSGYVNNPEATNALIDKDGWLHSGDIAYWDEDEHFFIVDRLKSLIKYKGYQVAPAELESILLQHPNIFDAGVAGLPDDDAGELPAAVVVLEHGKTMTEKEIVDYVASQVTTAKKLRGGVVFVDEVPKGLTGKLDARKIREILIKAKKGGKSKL
Sequence of Nuclear receptor subfamily 1 group I member 3 (Homo sapiens) (Q14994 whole entry, looked up): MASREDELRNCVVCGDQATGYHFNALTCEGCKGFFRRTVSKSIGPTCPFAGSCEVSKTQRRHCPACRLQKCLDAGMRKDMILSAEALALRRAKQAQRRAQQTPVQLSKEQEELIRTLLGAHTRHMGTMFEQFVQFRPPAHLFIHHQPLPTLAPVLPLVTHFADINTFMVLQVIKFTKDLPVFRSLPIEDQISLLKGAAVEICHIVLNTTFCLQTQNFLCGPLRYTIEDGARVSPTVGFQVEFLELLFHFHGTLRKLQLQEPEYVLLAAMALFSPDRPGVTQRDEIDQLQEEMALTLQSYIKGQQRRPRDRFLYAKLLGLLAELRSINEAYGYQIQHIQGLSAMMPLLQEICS

CC(C(=O)O)c1ccc(CC2CCCC2=O)cc1 (stereo not given)
inactive: Potency [1] | Potency [2] | outcome [3] | Potency [4] | Potency [5] | outcome [6] | outcome [7] | Potency [8] | Potency [9] | Potency [10] | Potency [11] | Potency [12] | Potency [13] | Potency [14]

CCO/C([O-])=N/c1c[n+](N2CCOCC2)no1
inactive: Potency [1] | Potency [2] | outcome [3] | Potency [4] | Potency [5] | outcome [6] | outcome [15] | outcome [16] | outcome [17] | outcome [7] | outcome [18] | Potency [8] | Potency [9] | Potency [10] | Potency [11] | Potency [14] | Potency [19] | outcome [20]

CCN1CCC[C@H]1CNC(=O)c1c(O)c(Cl)cc(Cl)c1OC
inactive: Potency [1] | Potency [2] | outcome [3] | Potency [4] | Potency [5] | outcome [6] | outcome [7] | Potency [8] | Potency [10] | Potency [11] | Potency [12] | Potency [13] | Potency [14]

Cc1nc2c([nH]1)c(=O)n(C)c(=O)n2Cc1ccco1
inactive: Potency [1] | Potency [2] | outcome [3] | Potency [4] | Potency [5] | outcome [6] | outcome [7] | Potency [8] | Potency [10] | Potency [11] | Potency [12] | Potency [13] | Potency [14]

C[C@](N)(Cc1ccc(O)cc1)C(=O)O
inactive: activation [1] 8.62% [at 6.98 µM] | activity change, negative = cytotoxicity [2] 10.7% [at 6.97 µM] | activity change, negative = cytotoxicity [3] 0.103% [at 8.39 µM] | activity, negative = inhibition [4] -1.72% [at 8.39 µM] | activation [5] -0.945% [at 8.36 µM] | outcome [6] | outcome [15] | outcome [16] | outcome [17] | outcome [7] | outcome [18] | viability change, negative = cytotoxic [8] 1.82% [at 8.39 µM] | activity change, negative = inhibition [9] 0.0392% [at 10.5 µM] | viability change, negative = cytotoxic [10] 11.1% [at 8.39 µM] | activity change, negative = cytotoxicity [11] 2.5% [at 8.39 µM] | viability change, negative = cytotoxic [14] -0.23% [at 8.39 µM] | activity, negative = inhibition [19] -1.66% [at 8.39 µM] | activation [20] -0.549% [at 8.39 µM]

NC(=O)c1cn(Cc2c(F)cccc2F)nn1
inactive: Potency [1] | Potency [2] | outcome [3] | Potency [4] | Potency [5] | outcome [6] | outcome [7] | Potency [8] | Potency [9] | Potency [11] | Potency [12] | Potency [13] | Potency [14]

O=C1NC(=O)[C@@]2(CCOc3ccc(F)cc32)N1
inactive: Potency [1] | Potency [2] | outcome [3] | Potency [4] | Potency [5] | outcome [6] | outcome [7] | Potency [8] | Potency [9] | Potency [10] | Potency [11] | Potency [14]

Nc1nc2c(ncn2COC(CO)CO)c(=O)[nH]1
inactive: Potency [1] | Potency [2] | outcome [3] | Potency [4] | Potency [5] | outcome [6] | outcome [7] | Potency [8] | Potency [9] | Potency [10] | Potency [11] | Potency [12] | Potency [13] | Potency [14]
